This is part of a sample that, as a whole, favours compounds with a hit. Of some 83,000 tested, about 20% had one in any assay.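 Negative percent growth values reflect cell death: -40 means 40% of the cells present at the start died, and -100 means all died.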 Unmarked numbers belong to inactive results. Active and inactive are the calls of the source. Rule for the calls: active = growth percent below 10; inactive = the rest.
Assays:
Assay in all cases: NCI-60 one-dose screen, 48 h (100 = growth as untreated, 0 = no growth, -100 = all killed)
Details in all cases: 10 µM unless noted
[1] = system: SR leukemia
[2] = system: RPMI-8226 leukemia
[3] = system: OVCAR-8 ovarian
[4] = system: OVCAR-5 ovarian
[5] = system: OVCAR-4 ovarian
[6] = system: SK-OV-3 ovarian
[7] = system: IGROV1 ovarian
[8] = system: OVCAR-3 ovarian
[9] = system: HS 578T breast
[10] = system: NCI/ADR-RES ovarian
[11] = system: T-47D breast
[12] = system: BT-549 breast
[13] = system: MDA-MB-435 melanoma
[14] = system: SW-620 colon
[15] = system: MCF7 breast
[16] = system: HCT-116 colon
[17] = system: HCC-2998 colon
[18] = system: KM12 colon

SMILES | growth [1] | growth [2] | growth [3] | growth [4] | growth [5] | growth [6] | growth [7] | growth [8] | growth [9] | growth [10] | growth [11] | growth [12] | growth [13] | growth [14] | growth [15] | growth [16] | growth [17] | growth [18]
C=C(C)[C@@H]1CC[C@]2(C(=O)O)CC[C@]3(C)[C@H](CC[C@@H]4[C@@]5(C)C[C@@H](Cc6cn(CCO[C@@H]7O[C@H](COC(C)=O)[C@H](OC(C)=O)[C@H](OC(C)=O)[C@H]7OC(C)=O)nn6)[C@H](O)C(C)(C)[C@@H]5CC[C@]43C)[C@@H]12 | 48.2% | 38.3% | 77.8% | 97.3% | 72.8% | 80.8% | 59.3% | 67% | 51.9% | 91.8% | 51.6% | 42.7% | 94.2% | 77.1% | 47.1% | 44.7% | 81.5% | 55.9%
COc1cc(CNC(=O)CCCC/C=C/C(C)C)ccc1OCc1nnc(Nc2ccc([N+](=O)[O-])cc2)o1 | 64.2% | 52.3% | 25% | 101% | 11.3% | 11.8% | 53.5% | 77.3% | 63.2% | 79.6% | 48.6% | 108% | 71.9% | 67.3% | 55.2% | 24.6% | 83.6% | 71.6%
O=C(CN1C(=O)CCC1=O)Nc1ncc(Cc2ccc(F)cc2)s1 | 99.9% | 105% | 107% | 97.3% | 101% | 110% | 101% | 103% | 101% | 100% | 103% | 97.5% | 102% | 102% | 92.4% | 104% | 92.5% | 103%
O=C1/C(=C/c2ccc(-c3ccc(Br)cc3)o2)SC(=S)N1CCc1ccc(O)cc1 | 19.2% | 75.7% | 4.49% (active) | 86% | 38.3% | 76.2% | 45.2% | 44.3% | 59.7% | 81.7% | 58.4% | 77.8% | 48.8% | 81.2% | 82.6% | 75.2% | 93.6% | 42.9%
COc1cc(OC)c2sc(-c3ccc(-n4cncc4-c4ccc(OC)c(OC)c4)cc3)nc2c1 | 50.7% | 33.3% | 71% | 79.5% | 52.9% | 84.8% | 67.2% | 43.7% | 75.5% | 56.4% | 29.7% | 44.5% | 53.3% | 55.7% | 44.5% | 40.8% | 76.4% | 52.8%
COc1ccc(NC(=O)c2sc3nc(C)c(C(=O)/C=C/c4cccc(OC)c4)cc3c2N)cc1 | 5.9% (active) | -22.9% (active) | 11.6% | 59.6% | 69.1% | 91.8% | 11% | -18.4% (active) | 36.8% | 19.5% | 49.5% | 56.3% | 13.6% | 0.0421% (active) | 14.3% | 22.8% | 23.8% | 25.7%
COc1ccc2cc(-c3ccc(NC(C)=O)c(=O)o3)ccc2c1 | 88.2% | 96.3% | 97.1% | 95% | 101% | 94.6% | 108% | 101% | 93.8% | 103% | 87.3% | 101% | 107% | 96.6% | 89.9% | 90.3% | 102% | 97%
COc1cccc(NC(=O)Cn2cc(CN3CCN(c4ccnc5cc(Cl)ccc45)CC3)nn2)c1 | 97.2% | 48% | 83.2% | 93.5% | 85.9% | 74% | 84.9% | 101% | 80.8% | 94.7% | 70.7% | 77.2% | 96.7% | 88.8% | 86.7% | 97% | 93% | 78.4%
Clc1ccc(Nc2nnc(COc3ccccc3)c3ccccc23)cc1 | -20.6% (active) | -25.3% (active) | 5.02% (active) | 23.1% | 18.1% | 9.17% (active) | 16.1% | -35.1% (active) | 14.4% | -1.13% (active) | -5.86% (active) | -9.97% (active) | -3.33% (active) | 15.4% | 1.31% (active) | 1.21% (active) | 8.55% (active) | 0.179% (active)
COc1ccc(CC(C#N)c2cc3ccccc3[nH]2)cc1 (stereo unspecified) | 96.1% | 71.4% | 90.8% | 94.1% | 95.4% | 94.4% | 94.7% | 92% | 90.8% | 92.8% | 85.5% | 92.8% | 82.2% | 93.6% | 94% | 92.3% | 87.5% | 84.7%
Cc1cc(Cl)ccc1NC(=O)c1cc2ccccc2cc1O | 3.8% (active) | 6.82% (active) | 7.81% (active) | 30.5% | 22% | 36.7% | 17.9% | -3.47% (active) | -7.72% (active) | 4.6% (active) | 12.6% | 26.6% | 30.1% | 11.2% | 2.86% (active) | 7.95% (active) | 15% | 7.04% (active)
O=C1/C(=C/c2cccs2)SC(=S)N1CCCN1CCOCC1 | 92.5% | 97.9% | 96% | 105% | 89.1% | 99.4% | 97% | 113% | 98.7% | 92.7% | 67.4% | 102% | 92.1% | 101% | 73.8% | 87.8% | 112% | 96.8%
O=C(Nc1cccnc1Nc1ccc(F)cc1)c1cn(Cc2cccc(Oc3ccccc3)c2)nn1 | 23.4% | 78.9% | 81.4% | 115% | 86.5% | 87.4% | 91.2% | 71.9% | 69.3% | 37.8% | 65.4% | 69.8% | -32.4% (active) | 56.5% | 40.1% | 68.8% | 84.8% | 55.9%
COc1cc(N2C(=O)[C@H](O)C2c2ccc(SC)cc2)cc(OC)c1OC (stereo partly specified) | 3.99% (active) | 9.69% (active) | 6.99% (active) | 80.3% | 56.5% | 3.02% (active) | 31.4% | -11.9% (active) | 34.9% | 14.2% | 49.2% | -6.32% (active) | -39.5% (active) | 23.7% | 13.5% | 1.16% (active) | 26.1% | 11.8%
OB(O)c1cccc(-c2nc3ccc4[nH]ncc4c3c3c2CCCC3)c1 | 32.2% | 53% | 48.7% | 78.3% | 80.2% | 7.93% (active) | 47.2% | 73.9% | 0.588% (active) | 87.6% | 66.6% | 35.5% | 45.3% | 29.9% | 70.1% | 25% | 77.3% | 36.1%
O=c1c2cc(-c3ccccc3)sc2nc2sc(-c3ccccc3)nn12 | 99.1% | 92.4% | 104% | 115% | 105% | 108% | 109% | 108% | 96% | 107% | 99.3% | 118% | 105% | 103% | 97.6% | 102% | 101% | 101%
COc1ccc(Cc2cc(-c3ccccc3)nn(Cc3ccccc3)c2=O)cc1OC | 40.2% | 15.2% | 32.3% | 68.3% | 32.5% | 74.1% | 47% | 47.6% | 66.6% | 30.2% | 7.51% (active) | 14.7% | 43.9% | 41% | 19.9% | 15% | 60.5% | 35.2%
